# Bioassay records from PubChem BioAssay.
# RE007 growth inh = qHTS Assay for Inhibitors of the HIV-1 protein Vpr; 360,000 compounds, 0.21% hits; Potency, µM (doses to about 92.2 µM), for the others: at the highest dose activity change, negative = less growth, most hits filed as inhibitors; S. pombe RE007 Vpr strain, BacTiter-Glo ATP luminescence, 24 h; active = well fitted falling curve with a large enough effect; inconclusive = small, poorly fitted or top-dose-only effect; inactive = no such curve, though single readings can be large or run the other way; also: potency is read from the fitted curve at half-maximal effect; % is scaled to controls: 0 for no effect and ±100 for the full control effect; nearly all actives have a fitted effect of over 50% in size
#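 Fission yeast strain RE007, carrying one chromosomally integrated HIV-1 vpr copy, was seeded at OD 0.01 in PMG+AL medium with 23 nL pinned compound. After 24 h at 30 °C and 99% humidity, viability was read by BacTiter-Glo luminescence.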
# Giardia FBPA inh = qHTS Assay for Inhibitors of Fructose-1,6-bisphosphate Aldolase from Giardia Lamblia; A8B2U2; purified Giardia FBPA; Potency, µM (series often up to 59.6 µM), for the others: at the top dose activity, negative = inhibition, usual class: inhibitors; 290,000 compounds, 0.71% hits; AID 2451, 2010; also: potency is read from the fitted curve at half-maximal effect; % is scaled to controls: 0 for no effect and ±100 for the full control effect; nearly all actives have a fitted effect of over 55% in size
#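 Giardia FBPA (40 nM reagent) was preincubated 10 min at RT with compound (up to 57.5 uM final), then substrate plus GAPDH/TPI/NAD/arsenate coupling system with diaphorase/resazurin was added; resorufin fluorescence (525/598 nm) was read after 20 min.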
# Shiga inhibitor = A qHTS for Small Molecule Inhibitors of Shiga Toxin. Vero cells, Shiga toxin protein synthesis inhibition reporter. inhibition, % at 38.7 µM. 290,000 compounds, 9.2% hits. AID 2315, 2010; in the data active = inhibition mostly above about 28%, no sharp cut-off; inactive = mostly below about 43%; also: 0% is about no effect
# LmPK inhibitor = qHTS Assay for Inhibitors of Leishmania Mexicana Pyruvate Kinase (LmPK) | purified LmPK, Kinase-Glo ATP luminescence, 1 h | 290,000 compounds, 0.37% hits | AID 1721, 2009 | Q27686 | Potency, µM (series often up to 57.5 µM), for inactives: top-dose activity change, negative = inhibition, usual class: inhibitors; also: potency is read from the fitted curve at half-maximal effect; % is scaled to controls: 0 for no effect and ±100 for the full control effect
# Target sequence (Q27686 whole entry, looked up): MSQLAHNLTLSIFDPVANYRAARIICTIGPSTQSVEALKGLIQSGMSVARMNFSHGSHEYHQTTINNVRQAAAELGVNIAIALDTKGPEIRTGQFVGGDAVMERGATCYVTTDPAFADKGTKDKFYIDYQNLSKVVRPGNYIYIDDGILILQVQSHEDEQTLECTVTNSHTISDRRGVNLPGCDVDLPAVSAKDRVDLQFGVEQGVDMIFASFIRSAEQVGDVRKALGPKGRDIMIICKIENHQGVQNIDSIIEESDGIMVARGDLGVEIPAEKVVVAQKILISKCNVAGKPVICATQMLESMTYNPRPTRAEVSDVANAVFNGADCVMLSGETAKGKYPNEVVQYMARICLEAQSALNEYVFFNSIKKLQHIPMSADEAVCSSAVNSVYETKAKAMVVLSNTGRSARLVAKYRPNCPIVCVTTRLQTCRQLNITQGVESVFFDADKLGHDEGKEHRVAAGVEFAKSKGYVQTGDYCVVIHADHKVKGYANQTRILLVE
#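 qHTS format; LmPK 0.1 nM; substrates PEP 0.5 mM and ADP 0.1 mM. One-hour room-temperature incubation, then coupled luciferase luminescence; 0.5 nM enzyme wells mark activation.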
# TbPYK inhibitor = qHTS of Trypanosoma Brucei Inhibitors; TbPYK enzyme, Kinase-Glo Plus ATP luminescence, 45 min; Potency, µM (highest dose often 76.8 µM), for the others: top-dose activity, negative = inhibition, hits mostly inhibitors; 410,000 compounds, 0.12% hits; also: potency is read from the fitted curve at half-maximal effect; % is scaled to controls: 0 for no effect and ±100 for the full control effect; nearly all actives have a fitted effect of over 50% in size
#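 ADP (130 uM final) triggers the TbPYK reaction after compound addition; incubation is 45 min at room temperature. Kinase-Glo Plus is then added and luminescence imaged. Normalized data are fitted to concentration-effect curves.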
# Cycloheximide cs = Cycloheximide Counterscreen for Small Molecule Inhibitors of Shiga Toxin | cell reporter, cycloheximide protein synthesis inhibition counterscreen | max response, % | 300,000 compounds, 12% hits; in the data active = max response mostly above about 13%, no sharp cut-off; inactive = mostly below about 14%; also: read at 38.3 µM for the half of the compounds with a filed dose; 0% is about no effect
# Active calls of the source: *; ? = inconclusive; · = not tested or not shown; + = active, no number; ! = not confirmed by another sample. The sample as a whole holds a higher share of hits than the screen did. Unless noted, calls follow the shape of the dose curve; as a rule, active = well fitted curve in the direction sought with a large enough effect; inconclusive = small, poorly fitted or top-dose-only effect, or another doubt; inactive = no such curve, though single readings can be large; an effect the other way counts as inactive or inconclusive.
SMILES,RE007 growth inh,Giardia FBPA inh,Shiga inhibitor,LmPK inhibitor,TbPYK inhibitor,Cycloheximide cs
CC1CC(=O)Nc2ccccc2N1C(=O)Cn1cnc2ccccc2c1=O (centres undefined),-19%,·,·,·,0%,·
Cn1c(=O)[nH]c(=O)c2c1nc(Br)n2CCCc1ccccc1,·,-6%,-12,-2%,·,-2
COc1cccc(-c2nc(NC3CCNCC3)c3ccccc3n2)c1,·,-8%,·,·,·,·
Cc1csc2ncnc(NCCc3ccccn3)c12,-12%,-15%,-19,-7%,4%,5
Clc1cccc2sc(N3CCCC3)nc12,-28%,6%,+,-6%,-2%,20*
O=C1NCCCC2c3c(cc(Br)c(O)c3Br)OC12N1CCOCC1 (centres undefined),-27%,-5%,3,-3%,-5%,5
COc1cc(/C=N/NC(=S)NC2CC3CC2C2C=CCC32)ccc1O (centres undefined),-1%,-9%,89,8%,-5%,34*
Cc1ccc(OCC(=O)OCc2cc(=O)n3nc(-c4cccs4)sc3n2)cc1C,·,·,·,·,-2%,·
COC(=O)c1cc(NC(=O)Nc2cccc(Cl)c2)ccc1Cl,0%,-8%,73,1%,-10%,22*
COc1ccccc1NC(=O)c1ccccc1C(=O)N(C)Cc1ccccc1,1%,·,·,·,2%,·
C/C(=N\NC(=O)OC(C)(C)C)c1ccc(-n2ccnc2)cc1,-12%,0%,16,-6%,5%,13
CCOC(=O)c1c(NC(=O)CSc2cccc[n+]2[O-])sc(C(=O)Nc2ccccc2)c1C,-5%,?,72*,2%,-14%,27*
Cc1ccc(N2CC(C)Cn3c2nc2c3c(=O)n(Cc3cccc(Cl)c3)c(=O)n2C)cc1 (centres undefined),·,·,·,·,0%,·
Cc1csc(NC(=O)c2cn3ccccc3n2)n1,?,?,-18,14µM*,?,-3
CCc1ccc(NC(=O)C2CCCN(S(=O)(=O)c3ccc4c(c3)oc(=O)n4C)C2)cc1 (centres undefined),·,·,·,·,2%,·
CC1=NN(c2ccccc2)C(=O)/C1=C/c1c(O)n(-c2ccc(F)cc2)[nH]c1=O,-7%,5%,-7,-3%,-3%,24*
O=C(c1cc(-c2ccc(Cl)cc2Cl)on1)N1CCOCC1,14%,6%,59,-16%,5%,25*
O=S(=O)(Nc1ncccn1)c1ccccc1,-10%,?,-7,3%,-22%,0
Clc1ccccc1-c1csc(Nc2cccnc2)n1,3%,-3%,53*,0%,2%,26*
Cc1cccc(NC(=O)Nc2ccc(C)cc2Br)c1,-7%,4%,61*,3%,0%,32*
CCn1cc(C(=O)N2CCN(c3cccc(C)c3C)CC2)c2cc(OC)c(OC)cc2c1=O,·,·,·,·,-1%,·
Cc1ccc(NC(=O)c2ncn(-c3ccccc3)n2)cc1Cl,·,·,·,·,-2%,·
COC(=O)c1ccccc1NC(=O)c1cccc(COc2ccccc2Cl)c1,-6%,-1%,89*,-2%,0%,86*
COc1ccc(C(=O)CC(=O)c2ccccc2O)cc1,-17%,-11%,·,2%,1%,39*
Cc1ccc(NS(=O)(=O)c2ccc3c(c2)NC(=O)CCS3)c(C)c1,-12%,·,-4,-1%,-6%,-3
SMILES,RE007 growth inh,Giardia FBPA inh,Shiga inhibitor,LmPK inhibitor,TbPYK inhibitor,Cycloheximide cs
CC(C)(C)c1cc(C(=O)NN)n(Cc2ccc(F)cc2)n1,1%,-2%,9,10%,6%,-4
CCOc1ccc(CCNC(=O)c2cc3sc(CC)cc3n2C)cc1OCC,·,·,·,·,2%,·
S=C(NCCc1ccccc1)Nc1ccc(Cl)cc1Cl,?,5%,61*,-1%,0%,34*
CCOC(=O)CNc1ccc(C(=O)OCC)cc1[N+](=O)[O-],-14%,5%,-9,-4%,-11%,4
Cc1cccc(-n2ncc3c(N(CCO)CCO)ncnc32)c1,7%,4%,65*,3%,0%,27*
Cc1ccc(-c2nc(Nc3cccc(O)c3)c3ccccc3n2)cc1,23%,-5%,33,1%,6%,2
Oc1ccc2c(c1)OCC1(O)Cc3cc(O)c(O)cc3C21 (centres undefined),2%,18µM*,·,·,11µM*,·
